Rows were chosen to be rich in hits. Some 3.6% of all compounds tested hit in one or more screens of this group.
S16 viability = toxic to S16 Pmp22-F2sN Schwann cells | AID 1508642 | 43,000 tested, 0.48% active | S16 Pmp22-F2sN Schwann cells viability, CellTiter-Glo, 24 h | Potency, µM (titrated, usually from 57.5 µM), for inactives: at the top dose activity change, negative = cytotoxicity, usual class: cytotoxic; note: potency is the fitted concentration of half-maximal effect; % is set by controls: 0 for no effect and ±100 for the full control effect; nearly all actives have a fitted effect of over 65% in size
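Rat S16 Schwann reporter line, 24 h treatment with library compounds delivered at 23 nL per well. Cell viability by CellTiter-Glo luminescence.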
NTMT1 inh = inhibitors of human N-terminal methyltransferase NTMT1; Potency, µM (highest dose often 114 µM), for the others: at the highest dose activity change, negative = inhibition, usual class: inhibitors; Q9BV86; 59,000 tested, 2.5% active; AID 1645870; NTMT1 MTase-Glo SAH luminescence, purified enzyme;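 note: potency is the fitted concentration of half-maximal effect; plate controls were DMSO vehicle for no effect and no enzyme for full effect; nearly all actives have a fitted effect of over 65% in size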
GALC G270D up = enhancers of human galactocerebrosidase G270D mutant activity in cells | 145M-Twi-hGALC-G270D cells (Twitcher mouse brain line with human GALC G270D), HMU-beta-Gal fluorescence, 48 h | Potency, µM (doses to about 57.5 µM), usual class: activators | 45,000 tested, 0.1% active; note: potency is the fitted concentration of half-maximal effect; 0% is about no effect; nearly all actives have a fitted effect of over 65% in size
Target sequence (P54803 whole entry G286D): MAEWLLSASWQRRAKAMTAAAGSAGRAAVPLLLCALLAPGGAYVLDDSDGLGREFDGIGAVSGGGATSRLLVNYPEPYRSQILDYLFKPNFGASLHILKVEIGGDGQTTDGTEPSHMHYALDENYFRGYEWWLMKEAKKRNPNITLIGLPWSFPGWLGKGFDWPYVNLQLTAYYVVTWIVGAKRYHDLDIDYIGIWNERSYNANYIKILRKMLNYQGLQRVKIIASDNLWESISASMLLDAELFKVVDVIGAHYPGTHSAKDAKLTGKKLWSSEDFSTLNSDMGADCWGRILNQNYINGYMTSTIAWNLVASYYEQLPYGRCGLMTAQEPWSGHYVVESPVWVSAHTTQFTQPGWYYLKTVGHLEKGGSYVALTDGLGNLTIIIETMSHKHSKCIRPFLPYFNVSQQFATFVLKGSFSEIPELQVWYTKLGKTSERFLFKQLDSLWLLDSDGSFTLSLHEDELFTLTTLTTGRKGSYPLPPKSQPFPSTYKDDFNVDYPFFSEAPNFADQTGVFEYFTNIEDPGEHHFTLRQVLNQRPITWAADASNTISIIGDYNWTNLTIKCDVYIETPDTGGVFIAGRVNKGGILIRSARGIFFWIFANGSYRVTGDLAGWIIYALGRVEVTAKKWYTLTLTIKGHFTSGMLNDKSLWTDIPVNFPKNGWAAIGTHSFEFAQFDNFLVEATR
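Fluorogenic HMU-b-Gal hydrolysis (0.1 mM final, pH 5.2 citrate-phosphate with 1 mg/mL sodium taurocholate; carbonate stop buffer) measures mutant GALC activity after compound treatment of live 145M-Twi Twitcher brain cells stably carrying human GALC-G270D, with wild-type GALC line alongside; activation sought.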
OvCa metastasis = blocks SKOV3ip1 adhesion and invasion in omental model; SKOV3ip1-GFP adhesion/invasion on 3D omental model, fluorescence; Potency, µM (top dose mostly 45.8 µM), inactives show at the top dose activity change, negative = inhibition, usual class: inhibitors; 46,000 tested, 0.1% active;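 note: potency is the fitted concentration of half-maximal effect; plate controls were DMSO wells for no effect and tomatine positive control wells for full effect; nearly all actives have a fitted effect of over 65% in size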
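A 3D layer of primary human omental fibroblasts, mesothelial cells, fibronectin and collagen I, grown 48 hr, received SKOV3ip1-GFP cells in serum-free medium plus compounds at 0.36-46 umol/L. After 2 hr RT and 16 hr 37 C, fixed adherent GFP cells were counted; normalized to DMSO and tomatine.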
PMP22 txn prim = PMP22 gene transcription modulation | S16 Pmp22-F2sN Schwann cells, FLuc/NLuc coincidence luminescence, 24 h | Potency, µM (doses to about 57.5 µM), for inactives: top-dose activity change, negative = inhibition, actives largely listed as inhibitors | 43,000 tested, 2% active | AID 1508649; active = clear falling dose curves in both reporters; inconclusive = both reporters move, but less clearly or upward; inactive = either reporter flat; the % is the NLuc reporter signal; note: potency is the fitted concentration of half-maximal effect; % is set by controls: 0 for no effect and ±100 for the full control effect
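qHTS, 1536-well. Cells seeded, compounds added by pin tool, 24 h 37C. Nano-Glo reagent 1 (lysis/FLuc), 10 min RT, read; Stop&Glo, 10 min RT, read NLuc.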
mTORC1 inh = inhibitors of mTORC1 signaling in Tsc2-/- p53-/- MEF cells. AID 493208. Potency, µM (highest dose often 38.3 µM), for inactives: top-dose activity change, negative = inhibition, usual class: inhibitors. Tsc2-/- p53-/- MEF, phospho-rpS6 immunofluorescence/PI, 24 h. 44,000 tested, 0.78% active;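 note: potency is the fitted concentration of half-maximal effect; plate controls were DMSO for no effect and rapamycin for full effect; nearly all actives have a fitted effect of over 50% in size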
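Read-out: phospho-S6 Alexa-488 intensity over PI intensity per well, scored as % active cells using thresholds from rapamycin (7.5 nM) and DMSO controls. Tsc2-/-, p53-/- MEFs exposed to compound for 24 h; PI cell count recorded as viability.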
NLuc saturating = inhibits NanoLuc at saturating substrate, PMP22 counter-screen; shares compounds with PMP22 txn prim; Secreted NLuc enzyme (filtered S16 cell medium), Nano-Glo luminescence; Potency, µM (doses to about 57.5 µM), for inactives: at the highest dose activity change, negative = inhibition, actives largely listed as inhibitors; 690 tested, 4% active; note: potency is the fitted concentration of half-maximal effect; % is set by controls: 0 for no effect and ±100 for the full control effect
NLuc Km ctr = inhibits NanoLuc under Km conditions, PMP22 counter-screen | secreted NLuc enzyme, coelenterazine luminescence, Km conditions | 690 tested, 5% active | shares compounds with PMP22 txn prim | Potency, µM (titrated, usually from 57.5 µM), for the others: at the highest dose activity change, negative = inhibition, most hits filed as inhibitors; note: potency is the fitted concentration of half-maximal effect; % is set by controls: 0 for no effect and ±100 for the full control effect
FLuc counter = counter-screen for PMP22 expression modulators: firefly luciferase inhibition; shares compounds with PMP22 txn prim; purified P. pyralis FLuc, luminescence, 10 min; Potency, µM (series often up to 57.5 µM), for inactives: at the highest dose activity, negative = inhibition, actives largely listed as inhibitors; 690 tested, under 10 active; note: % of control where 0% means no effect
S16 F2sN tox cnf = confirmation of cytotoxicity in S16 Pmp22-F2sN Schwann cells (luciferase reporters placed in the Pmp22 gene) | shares compounds with PMP22 txn prim | S16 Schwann cells viability, CellTiter-Glo ATP luminescence, 24 h | Potency, µM (series often up to 57.5 µM), without a hit: at the highest dose activity change, negative = viability loss, usual class: cytotoxic | 690 tested, 7% active | AID 1508641; note: potency is the fitted concentration of half-maximal effect; % is set by controls: 0 for no effect and ±100 for the full control effect
PMP22 txn conf = confirmation of modulators of PMP22 gene transcription in S16 cells; 690 tested, 22% active; AID 1508646; S16 Schwann cells Pmp22-F2sN, dual luciferase, 24 h; shares compounds with PMP22 txn prim; Potency, µM (highest dose often 57.5 µM), for the others: top-dose activity change, negative = inhibition, most hits filed as inhibitors; active = clear falling dose curves in both reporters; inconclusive = both reporters move, but less clearly or upward; inactive = either reporter flat; the % is the FLuc reporter signal; note: potency is the fitted concentration of half-maximal effect
PMP22 prot conf = rat PMP22 protein level modulation, confirmatory. shares compounds with PMP22 txn prim. S16 Schwann cells Pmp22-HiBiT, luminescence, 48 h. Potency, µM (doses to about 27.9 µM), for inactives: top-dose activity change, negative = inhibition, usual class: inhibitors. 95 tested, under 10 active
An asterisk follows results filed as active; [ ] = another dose, or the depositor's remark. Unless noted, calls come from the whole dose curve; as a rule, active = well fitted curve in the direction sought with a large enough effect; inconclusive = small, poorly fitted or top-dose-only effect, or another doubt; inactive = no such curve, though single readings can be large; an effect the other way counts as inactive or inconclusive.

How did Cc1ccccc1Cn1c(=O)n(CC2CCC(C(=O)N3CCOCC3)CC2)c(=O)c2sccc21 (stereo not given) do in these assays?
S16 viability: -8%; NTMT1 inh: -3%; GALC G270D up: inactive; OvCa metastasis: 4%; PMP22 txn prim: 12µM*; mTORC1 inh: 0%; NLuc saturating: -8%; NLuc Km ctr: 6%; FLuc counter: 2%; S16 F2sN tox cnf: -2%; PMP22 txn conf: -24%

Results for COc1ccc(-n2nc3c(N4CCCC(C(=O)NCc5ccccc5C)C4)nnc(C)c3c2C)cc1 (stereo not given) ?
S16 viability: 25µM*; NTMT1 inh: inconclusive; GALC G270D up: inactive; OvCa metastasis: inconclusive; PMP22 txn prim: 13µM*; mTORC1 inh: 5.2µM*; NLuc saturating: -3%; NLuc Km ctr: -1%; FLuc counter: 0%; S16 F2sN tox cnf: 22µM*; PMP22 txn conf: inconclusive

What do the screens show for `CNC(=O)C1CCN(Cc2cc3ccccc3n2Cc2ccccc2C)CC1`?
S16 viability: -23%; NTMT1 inh: -6%; GALC G270D up: inactive; OvCa metastasis: -3%; PMP22 txn prim: inconclusive; mTORC1 inh: -13%

How did COc1ccc(Nc2nc3c(S(=O)(=O)c4ccc(C)cc4)nnn3c3ccsc23)cc1Cl do in these assays?
S16 viability: -9%; NTMT1 inh: inconclusive; GALC G270D up: inactive; OvCa metastasis: -3%; PMP22 txn prim: 9µM*; mTORC1 inh: -1%; NLuc saturating: -6%; NLuc Km ctr: -15%; FLuc counter: -1%; S16 F2sN tox cnf: inconclusive; PMP22 txn conf: inconclusive

What do the screens show for `Cc1nnc(-c2cnn(C)c2N)n1CCCn1cccc1`?
NTMT1 inh: 2%

How did Cc1ccccc1CNC(=O)C(=O)NCC(c1cccs1)S(=O)(=O)c1ccc(Cl)cc1 (stereo not given) do in these assays?
S16 viability: 0%; NTMT1 inh: 0%; GALC G270D up: inactive; OvCa metastasis: 8%; PMP22 txn prim: 15µM*; mTORC1 inh: 2%; NLuc saturating: -14%; NLuc Km ctr: -17%; FLuc counter: 4%; S16 F2sN tox cnf: 10%; PMP22 txn conf: -24%

How did C=C1C(OC(=O)/C(C)=C\C)[C@@]23CCC4[C@@](C)(CCC[C@@]4(C)C(=O)O)C2CC[C@H]1C3OC(C)=O (stereo not given in full) do in these assays?
NTMT1 inh: 11%[29.8 µM]

Results for Cc1c(/C=C(\C#N)C(=O)Nc2cccc(Cl)c2)c2ccccc2n1Cc1ccccc1Cl ?
S16 viability: -13%; NTMT1 inh: 12%; GALC G270D up: inactive; OvCa metastasis: -2%; PMP22 txn prim: inconclusive; mTORC1 inh: 22%; NLuc saturating: -7%; NLuc Km ctr: -3%; FLuc counter: -5%; S16 F2sN tox cnf: 6%; PMP22 txn conf: -14%

What do the screens show for `C[C@H](C/C=C/C(C)(C)O)[C@H]1CC[C@@]2(C)[C@@H]3[C@@H](O[C@@H]4O[C@H](CO)[C@@H](O)[C@H](O)[C@H]4O)C=C4C(CC[C@H](O)C4(C)C)[C@]3(C=O)CC[C@]12C` (stereo not given in full)?
NTMT1 inh: 1%[12.6 µM]

What do the screens show for `N#CC(CCCN1CCC(O)(c2ccc(Cl)cc2)CC1)(c1ccccc1)c1ccccc1`?
NTMT1 inh: 1%[57.5 µM]

Results for C[C@H]1CC[C@@]2(OC1)O[C@H]1CC3C4CC[C@H]5C[C@@H](O)[C@H](O)C[C@]5(C)C4=CC(=O)[C@]3(C)[C@H]1[C@@H]2C (stereo not given in full) ?
NTMT1 inh: 15%[29.8 µM]

Results for COc1ccc(C2C(=O)N(C3CCCCCC3)CC(=O)N2CCc2ccc(OC)c(OC)c2)cc1 (stereo not given) ?
OvCa metastasis: -7%; mTORC1 inh: -13%

What do the screens show for `COc1ccc(C)cc1Nc1c2c(nc3ccccc13)CCC2`?
S16 viability: -15%; NTMT1 inh: -13%; GALC G270D up: inactive; OvCa metastasis: 0%; PMP22 txn prim: 11µM*; mTORC1 inh: inconclusive; NLuc saturating: inconclusive; NLuc Km ctr: -19%; FLuc counter: 2%; S16 F2sN tox cnf: -7%; PMP22 txn conf: inconclusive

Results for Cc1nnc(-c2cnn(C)c2N)n1CCCc1ccccn1 ?
NTMT1 inh: 6%

What do the screens show for `O=C(Cn1c(-c2cccs2)cc2ccccc21)NCCCN1CCN(c2ccc(F)cc2)CC1`?
S16 viability: -10%; NTMT1 inh: inconclusive; GALC G270D up: inactive; OvCa metastasis: 13%; PMP22 txn prim: 10µM*; mTORC1 inh: inconclusive; NLuc saturating: -10%; NLuc Km ctr: -3%; FLuc counter: 5%; S16 F2sN tox cnf: inconclusive; PMP22 txn conf: inconclusive; PMP22 prot conf: inconclusive

High-throughput results (PubChem BioAssay)
